PubChem BioAssay (NCI)
The panel holds about 83,000 compounds, 20% with a hit somewhere; the sample as a whole holds those more often.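 Negative percent growth values reflect cell death: -40 means 40% of the cells present at the start died, and -100 means all died.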 Values without a mark were called inactive. Calls of active or inactive are those of the source. Rule for the calls: active = growth percent below 10; inactive = the rest.

How the values were obtained:
Assay in all cases: NCI-60 one-dose screen, 48 h (100 = growth as untreated, 0 = no growth, -100 = all killed)
Settings in all cases: 10 µM unless noted
[1] = tested on: NCI-H23 lung
[2] = tested on: NCI-H226 lung
[3] = tested on: NCI-H322M lung
[4] = tested on: HOP-62 NSCLC
[5] = tested on: NCI-H460 lung
[6] = tested on: HOP-92 NSCLC
[7] = tested on: NCI-H522 lung
[8] = tested on: A549/ATCC NSCLC
[9] = tested on: 786-0 renal
[10] = tested on: COLO 205 colon

| SMILES | growth [1] | growth [2] | growth [3] | growth [4] | growth [5] | growth [6] | growth [7] | growth [8] | growth [9] | growth [10] |
| --- | --- | --- | --- | --- | --- | --- | --- | --- | --- | --- |
| COc1ccc(/C=C/C(c2cc(OC)c(OC)c(OC)c2)n2cncn2)cc1 (stereo not given) | 67% | 76% | 61.2% | 41.8% | 22.1% | 40.3% | 28.4% | 35.5% | 39.6% | 30.7% |
| CCC1S/C(=N\N=C(\C)c2cc3cc(Cl)ccc3o2)N(c2ccccc2)C1=O (stereo not given) | 90.7% | 113% | 82.4% | 100% | 122% | 71% | 160% | 132% | 85.8% | 118% |
| O=P(O)(O)OCC1OC(n2cnc3c(NCc4ccco4)ncnc32)C(O)C1O (stereo not given) | 18% | 20.4% | 28.3% | 16% | 12.6% | -7.22% (active) | -32.7% (active) | 7.15% (active) | 10.5% | 22.8% |
| C=CN(C(=O)N1CCN(c2cc3c(cc2F)c(=O)c(C(=O)O)cn3C2CC2)CC1)c1nc(-c2ccc(OC)cc2)cs1 | 12.7% | 37.8% | 15.3% | 18.5% | 10.8% | -14.1% (active) | 12.7% | 16.6% | 30.5% | 29.5% |
| C#Cc1cccc(Nc2nc(C)nc3cc(NC(=O)CCl)ccc23)c1 | -55.6% (active) | -28.1% (active) | -31.3% (active) | -84.2% (active) | -64.1% (active) | -82% (active) | -77.5% (active) | 5.92% (active) | -72.5% (active) | -78.6% (active) |
| CCCCNc1nnc2n(Cc3ccccc3)c(=O)c3c4c(sc3n12)CCCC4 | 45.5% | 50.8% | 69.2% | 44.5% | 22.7% | 53.2% | 33.2% | 37.8% | 47.6% | 61.1% |
| C#CC#CC#CC#CC#CC#CC#CC#CCC1OC[C@H](COC(=O)O[C@@H](C(=O)O[C@H]2C[C@@]3(O)[C@@H](OC(=O)c4ccccc4)[C@@H]4[C@]5(OC(C)=O)CO[C@@H]5C[C@H](O)[C@@]4(C)C(=O)[C@H](OC(C)=O)C(=C2C)C3(C)C)[C@@H](NC(=O)c2ccccc2)c2ccccc2)O1 (stereo not given in full) | 32.9% | 50.7% | 31.6% | 38.5% | 10.3% | 67.6% | 42.4% | 32.3% | 48.8% | 23% |
| COc1ccc(C(=O)Cn2c(C(=O)c3ccc(Cl)cc3)nc3ccccc32)cc1 | 78.3% | 87.4% | 89.7% | 81.8% | 86.9% | 59.3% | 14.8% | 68.1% | 64.6% | 111% |
| COc1cc(OC)cc(-c2ccc(-c3ccc(C(=N)N)o3)o2)c1 | 76.6% | 84.8% | 71.2% | 81.4% | 6.91% (active) | 69.2% | 57.6% | 47.1% | 69% | -61.5% (active) |
| CC1(C)CC[C@]2(C(=O)N[C@H](CO)Cc3ccccc3)CC[C@]3(C)C(=CC[C@@H]4[C@@]5(C)CCCNC(C)(C)[C@@H]5CC[C@]43C)[C@@H]2C1 | 104% | 91.1% | 95.3% | 89% | 78.3% | 26.4% | 96.8% | 89.8% | 65.5% | 77.8% |
| CCCn1cnc2c(c1=N)C(c1ccc(F)cc1)c1sc3c(F)cccc3c1O2 (stereo not given) | 70.1% | 74.7% | 78.1% | 52.4% | 18.7% | 67.5% | 4.15% (active) | 48.1% | 40.9% | 86.4% |
| Cc1ccc2nc(-c3ccc(C(=O)NNC(=S)Nc4ccccc4)cc3)[nH]c2c1 | 91.5% | 92.7% | 99.7% | 95.3% | 94.4% | 99.8% | 95% | 101% | 94.8% | 119% |
